“And” between values parts separate entries of the source, which are not always exact repeats. Equal entries are not always repeated. About 83,000 compounds went through this panel and 20% of them were active in at least one assay; those are over-represented in the sample as a whole.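 Interpretation: 100, growth as untreated; towards 0, rising growth inhibition; 0, no net growth; 0 to -100, cell death. Compounds scoring below 10 were considered active.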 The source made the active and inactive calls.
These compounds were tested on HL-60(TB) leukemia (assay: NCI-60 one-dose screen, 48 h (100 = growth as untreated, 0 = no growth, -100 = all killed)). Settings: 10 µM unless noted.

| SMILES | growth |
| --- | --- |
| CC(C)(O)C#CC#CC(C)(C)O | 104% (inactive) |
| O=C(c1ccccc1)C(Cl)C(Cl)c1ccccc1 (stereo not given) | 25.2% (inactive) |
| O=S(=O)(NCCNc1cc(-c2cn(-c3ccccc3)nc2-c2cccc(O)c2)ccn1)c1ccc(Br)cc1 | 11.1% (inactive) |
| COC(=O)/C(CCC=C(C)C)=C1\[C@@H](OC(C)=O)C[C@@]2(C)[C@H]1CC(=O)N[C@H]1[C@@]3(C)CCNC(=O)[C@@H](C)[C@@H]3CC[C@@]12C | 102% (inactive) |
| NC(=O)c1c(NC(=S)Nc2ccc(OC(F)(F)F)cc2)sc2c1CCC1(C2)OCCO1 | 94.2% (inactive) |
| c1cc2[nH]ncc2cc1-c1nc2ccc3[nH]ncc3c2c2c1CCCC2 | -18.3% (active) |
| C=C(CN1CCc2c([nH]c3ccccc23)C1)c1ccc(C(=O)Nc2ccon2)cc1 | 99% (inactive) |
| COc1ccc(-c2nc(SCCC(C)C)nc(Nc3ccc(F)c(Cl)c3)c2C#N)cc1 | 107% (inactive) |
| COc1cc(OC)c(C(=O)/C=C/c2ccc(C(F)(F)F)cc2)c(OC)c1 | 45.1% (inactive) |
| CC(=O)c1ccc2c(c1)N(CCCN1CCN(CCO)CC1)c1ccccc1S2 | 73.9% (inactive) and 2.94% (active) |
| CCN(CC)c1ccc(NC(C(=O)c2ccccc2)c2ccccc2)cc1 (stereo not given) | 65.5% (inactive) |
| CCCc1c(C)c2sc(=O)[nH]c2[nH]c1=O | 101% (inactive) |
| O=C(NCCO)c1cccnc1 | 97.1% (inactive) |
| O=C(Nc1ccc2cc3ccc(NC(=O)N4CCCCCC4)cc3nc2c1)N1CCCCCC1 | -49.6% (active) |
| CCCCCCCCCCCCCC(=O)Oc1ccc[nH]c1=O | 97.1% (inactive) |
| CC(C)(C)c1ccc(OP(=S)(N/N=C/c2ccccc2O)Oc2ccc(C(C)(C)C)cc2)cc1 | 77.8% (inactive) |
| Cc1ccc(/C=N/Nc2nc(Nc3ccccc3)nc(-n3nc(C)cc3C)n2)cc1 | 53.3% (inactive) |
| O=S(=O)(O)c1ccc(Cl)c(Cl)c1 | 106% (inactive) |
| CN(C)c1ccc(C(Cc2ccc3ccccc3n2)Cc2ccc3ccccc3n2)cc1 | 16% (inactive) and 73.5% (inactive) |
| COc1ccc(-c2nc(-c3nc4ccc(F)cc4[nH]3)cc3c2[nH]c2ccccc23)cc1 | 26.1% (inactive) |

| SMILES | growth |
| --- | --- |
| CCNC(=O)c1ccc2c(c1)nc(-c1ccc(Cl)cc1)n2-c1cc(C(C)(C)C)[nH]n1 | 4.73% (active) |
| CCC[C@H](N[C@@H](C)C(=O)N1[C@H](C(=O)O)C[C@@H]2CCCC[C@@H]21)C(=O)OCC | 116% (inactive) |
| CCOC(=O)C1=C(C)n2nc(CC#N)c(C#N)c2NC1c1ccc(Cl)cc1 (stereo not given) | 105% (inactive) |
| CCOC(=O)c1[nH]c(C)c(C(=O)OCc2ccccc2C#N)c1C | 86.6% (inactive) |
| O=C1CCC(N2Cc3c(C#CCCCNC(=O)c4cc5c(o4)C(=O)c4ccccc4C5=O)cccc3C2=O)C(=O)N1 (stereo not given) | -1.27% (active) |
| C/C(Nc1ccc(Cl)c(Cl)c1)=C1\CCOC1=O | 96.6% (inactive) |
| COc1cc(/C=C/C(=O)c2c(C)nc3ccccc3c2/C=C/c2ccccc2)cc(OC)c1OC | -6.84% (active) |
| O=C(CCc1ccc(O)cc1)N/N=C/c1cc(Br)ccc1O | -6.29% (active) |
| CC(NNC(=S)N1CCCCCC1)c1ccc2ccccc2n1 (stereo not given) | 28.8% (inactive) |
| C=CCN(CCOC(=O)c1ccc([N+](=O)[O-])cc1)CCOC(=O)c1ccc([N+](=O)[O-])cc1 | 88.1% (inactive) |
| COc1cc(Nc2nc(N[C@H]3CCCC[C@@H]3N)nc3cc[nH]c(=O)c23)cc(OC)c1 | 16.2% (inactive) |
| CCCCCCCCn1ccc2cc(NC(=O)Cn3cc(CN4CCCCC4)nn3)ccc21 | -18.7% (active) |
| COc1ccc2[nH]c(O)c(C(=Nc3ccc(N(C)C(=O)CN4CCN(C)CC4)cc3)c3ccccc3)c2c1 | -14.9% (active) |
| CN(C)c1ncnc2c1nnn2C1OC(CO)C(O)C1O (stereo not given) | 4.4% (active) |
| COc1cc(/C=C/C(=O)Nc2cccnc2Nc2cc(OC)c(OC)c(OC)c2)cc(OC)c1OC | 89.1% (inactive) |
| C=C1CC[C@@H]2[C@](C)(COC(C)=O)[C@H](OC(C)=O)CC[C@@]2(C)[C@@H]1CC(Nc1ccc(S(=O)(=O)Nc2cc(C)on2)cc1)C1=CCOC1=O (stereo not given in full) | -2.05% (active) |
| NC(=S)N/N=C1\CCCC(C(F)(F)F)C1 (stereo not given) | 89% (inactive) |
| CC(C)(C)[Si](C)(C)OC1[C@@H](COC(N)=O)O[C@@H](n2cnc3c(N)ncnc32)[C@H]1O[Si](C)(C)C(C)(C)C (stereo not given in full) | -18% (active) |
| O=C(CN1CCOCC1)Nc1nc(-c2cc3ccccc3oc2=O)cs1 | 102% (inactive) |
| Cn1cc(-c2cc3c(Nc4ccc(CC(=O)Nc5cc(C(C)(C)C)on5)cc4)ncnc3[nH]2)cn1 | 6.63% (active) and -21.3% (active) |

— PubChem BioAssay (NCI)
